Bioassay records from PubChem BioAssay.
CHOP inh = CHOP inhibition in unfolded protein response; CHO-K1 CHOP-promoter luciferase, tunicamycin-induced, 15-18 h; inhibition, % at 10 µM; hit rate 3.8% among 220,000; AID 2732;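 active = compounds that reduced the stress-induced luciferase reporter signal by more than about 70% of percent inhibition, limit read from the data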;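 also: 0% = tunicamycin plus vehicle and 100% = wells without tunicamycin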
WT yeast gro inh = growth inhibition of WT yeast, mitochondrial fusion screen; hit rate 2.1% among 190,000; mitochondrial fusion phenotypic screen, WT strain; inhibition, % at 10 µM; in the data active = inhibition above about 58%; tested in S. cerevisiae
L major viab = inhibitors of Leishmania major promastigote growth. Leishmania major promastigotes, resazurin fluorescence viability. inhibition, % at 10 µM. hit rate 9% among 200,000. AID 1063; in the data active = inhibition above about 50%;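 also: promastigotes grown with compound for 44 hours at 28 °C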
RAM inhibit = inhibitors of the yeast RAM network; S. cerevisiae dse1pr::URA3 reporter, 5-FOA growth OD615, 2 d; analog-sensitive cbk1-as2 kinase mutant strain; inhibition, % at 50 µM; hit rate 1.8% among 190,000; AID 868;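 active = inhibition above a set limit, 3 SD over mean compound inhibition, cut at about 8.4% in these data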;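 also: 0% = DMSO-only wells with no growth and 100% = 10 µM 1-NA-PP1 full growth; inhibition rescues growth on 5-FOA so higher OD means more RAM inhibition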
Numbers without * were called inactive; nt = no result shown. An excerpt weighted towards active compounds, which were near 13% of everything screened.

SMILES	CHOP inh	WT yeast gro inh	L major viab	RAM inhibit
COc1cccc(CN2CCN(c3cccc(C(F)(F)F)c3)CC2)c1OC	71*	24	12	2
COC1CCN(Cc2cn(Cc3ccccc3)nc2-c2cc3ccccc3o2)CC1	12	23	50*	1
Cc1ccc2c(COC(=O)C34CC5CC(CC(C5)C3)C4)cc(=O)oc2c1	54	1	-4	2
COc1ccc(NC(=S)Nc2cccc(S(=O)(=O)N3CCCCC3)c2)cc1	46	-16	95*	0
Cn1cc(CN2CCC[C@H]2CO)c(-c2cccc(Cl)c2)n1	21	-3	-8	2
COC(=O)Nc1nnc(-c2ccncc2)s1	-5	2	-2	1
CC(=O)Nc1ccc(C(=O)Nc2nc(-c3ccccn3)cs2)cc1	0	7	64*	3
CC(=O)Nc1ccc(C=C(C(C)=O)C(C)=O)cc1	-13	nt	nt	nt
CCN1CCN(Cc2ccc(OC)c(OCc3ccccc3)c2)CC1	11	8	17	0
OC(COc1cccc2ccccc12)CN1CCN(c2ccccc2Cl)CC1 (centres undefined)	76*	nt	nt	nt
Cc1ccccc1-c1nnc(SCc2ccc(F)cc2)o1	43	60*	-3	7
COCCCNCCCOc1ccc(Cl)cc1C(C)(C)C	37	30	100*	1
Nc1ccccc1C(=O)N/N=C1\C2CN3CCN(C2)CC1(c1ccccc1)C3	-31	0	22	2
Cn1nc(C(F)(F)F)c(-c2ccc(F)cc2)c1NC(=O)c1cccnc1	5	nt	nt	nt
Cc1nonc1CN(C)C(=O)CC1C(=O)NCCN1Cc1ccc(F)c(F)c1 (centres undefined)	11	-1	-14	0
CCC(=O)Nc1cc(C(=O)OCC(=O)c2ccccc2)ccc1C	-33	-11	6	1
CCC(=O)c1cc(F)c(N2CCN(S(=O)(=O)c3ccccc3)CC2)cc1C	17	8	64*	0
O=C(Nc1nc2ccccc2[nH]1)c1ccc([N+](=O)[O-])cc1	-24	8	-1	6
Cc1cccc(OCCCCNCc2ccccc2)c1	9	32	89*	0
CCOC(=O)c1cc(CC)sc1NC(=O)C(c1ccccc1)c1ccccc1	24	15	2	9.3*
O=C(O)C(c1ccccc1)N1C(=O)/C(=C/c2cccs2)SC1=S (centres undefined)	6	nt	nt	nt
COc1ccc(OCCC(=O)N2CCCCC2)cc1	0	88*	0	0
COc1ccc(C2NC(=S)N(c3ccccc3)C(C)=C2C(=O)Nc2ccccc2)cc1 (centres undefined)	13	9	100*	1
CCn1cc(CN2CCCC(CO)(Cc3cccc(Cl)c3)C2)cn1 (centres undefined)	17	-3	92*	-1
COc1ccc(OC)c(NC(=O)C(=S)NC2CCCCC2)c1	-25	74*	0	8.7*
SMILES	CHOP inh	WT yeast gro inh	L major viab	RAM inhibit
CN(C)N1C(N)=C(C#N)C(c2cccs2)C2=C1CC(C)(C)CC2=O (centres undefined)	-1	-7	9	3
CC(=O)c1c(C)[nH]c(C(=O)OCCCCN2C(=O)c3ccccc3C2=O)c1C	nt	1	4	5
CC(C)c1ccc(NCCC(=O)c2cccs2)cc1	27	8	16	1
Cn1c(=O)cc(N)n(Cc2ccccc2)c1=O	12	2	-6	-1
O=C(Nc1nc(-c2ccccn2)cs1)c1cc(Cl)ccc1[N+](=O)[O-]	19	70*	100*	0
Cc1cc(C)c(O)c(-c2cc(C(=O)NCc3ccccc3)[nH]n2)c1	66	56	52*	2
CC1CCCN(C(=S)Nc2ccc3nc4n(c(=O)c3c2)CCCCC4)C1 (centres undefined)	1	-20	1	-1
O=C(/C=C/c1ccc(F)cc1)Nc1ccc2[nH]c(=O)[nH]c2c1	6	nt	nt	nt
CCn1cc(C(=O)NCC(C)C)c(=O)c2cc(F)c(N3CCN(C)CC3)cc21	28	nt	nt	nt
COC(=O)c1cc(-c2ccc(S(=O)(=O)N3CCCCC3)cc2)c(C(F)(F)F)s1	-7	nt	nt	nt
COc1cccc(NC(=O)CC2S/C(=N\S(=O)(=O)c3ccccc3)N(c3ccccc3)C2=O)c1 (centres undefined)	26	10	61*	5
COc1ccccc1N(C)S(=O)(=O)c1ccc(C(=O)Nc2ccc(N3CCOCC3)cc2)cc1	10	-3	99*	-1
